# Source: PubChem
# RXFP1 agonist = agonists of human relaxin receptor RXFP1; HEK293T-RXFP1 cAMP TR-FRET, 30 min; response scale: percent of porcine relaxin response, buffer zero; Potency, µM (highest dose often 57.5 µM), for the others: at the top dose activation, usual class: activators; hit rate 0.3% among 370,000; AID 2676; also: potency is read from the fitted curve at half-maximal effect; % is scaled to controls: 0 for no effect and ±100 for the full control effect; nearly all actives have a fitted effect of over 60% in size
# Target sequence (Q9HBX9 whole entry, looked up): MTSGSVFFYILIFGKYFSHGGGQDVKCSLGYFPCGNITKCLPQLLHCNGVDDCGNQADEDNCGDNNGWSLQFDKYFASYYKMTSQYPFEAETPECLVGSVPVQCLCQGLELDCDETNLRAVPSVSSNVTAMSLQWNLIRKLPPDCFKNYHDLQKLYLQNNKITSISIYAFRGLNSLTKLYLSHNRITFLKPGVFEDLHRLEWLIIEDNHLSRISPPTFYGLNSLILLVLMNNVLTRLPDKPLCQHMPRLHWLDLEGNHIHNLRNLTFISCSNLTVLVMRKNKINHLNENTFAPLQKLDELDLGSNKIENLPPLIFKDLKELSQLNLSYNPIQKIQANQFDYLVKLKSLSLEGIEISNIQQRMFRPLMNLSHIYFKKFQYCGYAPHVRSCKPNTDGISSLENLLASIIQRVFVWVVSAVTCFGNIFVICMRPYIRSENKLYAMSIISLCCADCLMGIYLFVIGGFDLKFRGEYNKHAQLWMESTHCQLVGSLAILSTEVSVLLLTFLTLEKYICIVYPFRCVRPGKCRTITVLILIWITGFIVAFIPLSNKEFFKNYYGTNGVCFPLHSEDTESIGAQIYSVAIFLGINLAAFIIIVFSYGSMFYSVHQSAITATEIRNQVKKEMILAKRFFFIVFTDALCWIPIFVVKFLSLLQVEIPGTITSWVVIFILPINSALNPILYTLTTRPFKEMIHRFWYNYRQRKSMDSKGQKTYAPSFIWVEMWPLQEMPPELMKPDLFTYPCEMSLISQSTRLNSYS
#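 HEK293T cells stably expressing RXFP1 were pretreated with the PDE4 inhibitor Ro 20174, exposed to compounds for 30 min at 37C, lysed, and cAMP was read by TR-FRET. Data normalized to buffer (basal) and 29 nM porcine relaxin (100%).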
# PTHR1 agonist = PTHR1 (human) receptor agonism; Q03431; HEK293 GP2 PTHR1 cells, GloSensor cAMP luminescence, 1 h; Potency, µM (titrated, usually from 115 µM), without a hit: top-dose activation, actives largely listed as activators; hit rate 0.075% among 410,000; also: potency is read from the fitted curve at half-maximal effect; nearly all actives have a fitted effect of over 55% in size
#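 HEK-293-derived GP2 cells expressing PTHR1 and a GloSensor cAMP reporter, 3,000/well, plated overnight, given luciferin plus IBMX (each 0.5 mM as added) for 1 h at 37 °C, then compound for 1 h at 37 °C. Luminescence was read after 15 min at room temperature.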
# TSHR antag = antagonists of human thyroid stimulating hormone receptor; P16473; TSHR-expressing cells, TSH-stimulated cAMP HTRF, 2 h; stronger effect = lower value; activity change, negative = inhibition, % at 11.5 µM; hit rate 0.2% among 330,000; AID 504810;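 active = activity change below a set negative limit, meaning inhibition stronger than a set level, cut at about -70% in these data; inconclusive = activity change between two set negative limits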; also: % is scaled to controls: 0 for no effect and ±100 for the full control effect
#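 Antagonism was scored as loss of TSH-driven cAMP in TSHR cells, stimulated with 4nM TSH (EC80) for 2 hours at 37 deg C and detected by homogeneous HTRF competition immunoassay.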
# NPSR antag = neuropeptide S receptor (human) antagonism, cAMP; CHO-NPSR cells, cAMP TR-FRET, antagonist mode; Potency, µM (highest dose often 38.3 µM), for inactives: at the top dose activity change, negative = inhibition, actives largely listed as inhibitors; hit rate 1% among 220,000; AID 1461; also: potency is read from the fitted curve at half-maximal effect; % is scaled to controls: 0 for no effect and ±100 for the full control effect; nearly all actives have a fitted effect of over 50% in size
# TCR act = activates T cell receptor signaling; primary human leukocytes, anti-CD3, IL-2 HTRF, 48 h; Potency, µM (titrated, usually from 9.22 µM), without a hit: at the highest dose activation of IL-2 secretion, usual class: activators; 330,000 tested, under 10 active; also: % of control where 0% means no effect
#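 Activity was scored as IL-2 release from primary human leukocytes given only a TCR signal (a-CD3 beads) plus compound for 48 hr. Detection used a two-antibody HTRF format read at 665nm.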
# RXFP1 antagonist = blocks the human relaxin receptor RXFP1; HEK293-RXFP1, relaxin-stimulated cAMP HTRF, 30 min; stronger effect = lower value; activity change, negative = inhibition, % at 57.5 µM; hit rate 0.59% among 350,000; AID 1259400;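 active = activity change of -60% or lower, but not beyond a set lower limit; inconclusive = change between -60% and -40%, or beyond the set limit; inactive = change above -40%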; also: % is scaled to controls: 0 for no effect and ±100 for the full control effect
# An asterisk follows results filed as active; i = inactive; ? = inconclusive; / = not tested or not shown; ! = not confirmed by another sample; [ ] = dose if it differs, or a comment. Many of the other results were omitted from the sample, so hits are more common in it than they were. Unless noted, calls follow the shape of the dose curve; as a rule, active = well fitted curve in the direction sought with a large enough effect; inconclusive = small, poorly fitted or top-dose-only effect, or another doubt; inactive = no such curve, though single readings can be large; an effect the other way counts as inactive or inconclusive.
SMILES,RXFP1 agonist,PTHR1 agonist,TSHR antag,NPSR antag,TCR act,RXFP1 antagonist
Cc1cc(C)cc(NC(=O)N2CCC(CN3CCCCCC3)CC2)c1,0.4%,-2.7%,/,/,/,3.8
CN(CC(=O)Nc1ccc(Cl)c(Cl)c1)Cc1nnc(-c2ccc(F)cc2)o1,-0.1%,-20.3%,-11.2,-7.1%,6.8%,-63.1*
O=C(NC1CCCC1)c1ccccc1OCc1ccccc1,-1.6%,-22.8%,-3.5,-25.5%,-1.5%,-81.8*
S=c1[nH]nc(-c2ccccc2)n1C1C=CCCC1 (centres undefined),4.1%,-2.2%[57.5 µM],-70.6*,-1.6%[46.1 µM],-4.5%,-13.0
CCc1ccc(C2=NN(c3ccc(S(N)(=O)=O)cc3)C(c3ccc(F)cc3)C2)cc1 (centres undefined),20.5%,-15.1%,3.4,10µM*,-3.4%,/
Cc1cnc(NS(=O)(=O)c2ccc(N)cc2)nc1,/,/,/,/,/,15.4
Oc1c(C(Nc2nccs2)c2ccc(C(F)(F)F)cc2)ccc2cccnc12 (centres undefined),0.4%,11.6%,2.2,-12.8%,4.7%,?
Cc1cccc(NC(=O)CN2C(=O)S/C(=C\c3ccc(O)c([N+](=O)[O-])c3)C2=O)c1,0.1%,-12.7%,-32.7,-33.7%,/,4.4
O=C(c1cccc([N+](=O)[O-])c1)N1c2nc(-c3ccco3)nn2C2(CCCCC2)[C@@H]2CCCC[C@@H]21,-0.1%,-26.7%,/,/,/,-23.8
CCC(Oc1ccc(F)cc1)C(=O)Nc1nc(-c2ccc(F)cc2)ns1 (centres undefined),1.4%,-47.5%,/,/,/,-87.3*
CN1/C(=C/C(=O)c2nc(S(C)(=O)=O)ncc2Cl)C(C)(C)c2ccccc21,3.2%,-47.2%,-45.1,5.01µM*,1.3%,-68.8*
O=C1/C(=C/c2ccc(N3CCOCC3)o2)SC(=Nc2ccccc2)N1CCc1c[nH]c2ccccc12,2.0%,-57.6%,-20.9,?,-1.3%,-80.5*
O=c1oc2ccccc2c(NC2CCCCC2)c1NS(=O)(=O)c1ccc(Br)cc1,0.4%,-28.2%,16.8,/,-3.0%,-23.1
O=C(Nc1nc(-c2cccs2)c(C(=O)C(F)(F)F)s1)c1ccco1,25.1µM*,-18.3%,-15.1,10µM*,8.1%,1.3
Cc1ccc(CCn2c3c(c4cc(Cl)ccc42)CN(C)CC3)cn1,/,/,/,/,/,-16.0
OCc1ccccc1SSc1ccccc1CO,/,i,/,/,-1.1%,-64.6*
COCC(=O)Nc1nc2ccccc2s1,-0.9%,i,/,3.2%[46.1 µM],3.7%,-9.7
Cc1ccc(CNC(=O)CCNC(=O)N2CCn3c2nc2ccccc23)cc1,-1.8%,i,-110.8*,/,-4.0%,-2.0
CCCn1c(SCC(=O)Nc2ccc(NC(C)=O)cc2)nc2c1c(=O)n(C)c(=O)n2C,?,i,5.1,/,-1.2%,19.3
COc1cccc(-c2nc(CS(=O)(=O)CC(=O)NC3CC3)c(C)o2)c1,0.3%,-25.1%,1.0,/,1.7%,?
Cc1nc(-c2cccc(S(=O)(=O)N3CCC(C(=O)NCc4ccccc4)CC3)c2)no1,-0.8%,i,/,/,/,-22.1
O=P(c1ccccc1)(c1ccccc1)c1nc(-c2ccccc2)oc1N1CCOCC1,-2.7%,-22.6%,1.0,-8.5%,3.5%,-2.2
COc1ccc(N2CCN(c3ncnc4scc(-c5ccc(F)cc5)c34)CC2)cc1,1.1%,-15.1%,-20.9,/,-0.1%,-7.4
O=C(NC1CCC(O)CC1)c1ccc(-c2ccc(Cl)cc2)o1 (centres undefined),0.4%,-15.9%,-11.1,/,-1.4%,-7.2
COc1cccc2cc(C(C)N(CCCN3CCOCC3)C(=S)Nc3ccc(C)c(C)c3)oc12 (centres undefined),2.8%,-12.7%,-5.3,-50.5%,4.6%,-35.6
SMILES,RXFP1 agonist,PTHR1 agonist,TSHR antag,NPSR antag,TCR act,RXFP1 antagonist
CC(Sc1nc(=O)cc(N)n1CCc1ccccc1)C(=O)Nc1ccccc1C#N (centres undefined),-0.6%,i,/,/,/,/
CNC(=O)[C@H]1O[C@@H](n2cnc3c(NCc4cccc(I)c4)ncnc32)[C@H](O)[C@@H]1O,15.8µM*,-33.4%,-7.4,/,4.6%,/
Cn1cc(C(=O)NCc2ccc(Cl)cc2)c(=O)c2cc(S(=O)(=O)N3CCCCCC3)ccc21,12.1%,-18.3%,/,/,/,-12.1
CN(CC(=O)Nc1ccccc1C(F)(F)F)Cc1c(O)ccc2ccccc12,0.1%,i,-98.6*,/,-1.6%,-3.1
O=C(NC1CCN(Cc2ccccc2)CC1)c1ccccc1OCc1ccccc1,1.6%,-8.4%,-7.4,/,-7.9%,-4.2
C(=C\c1ccccc1)/C=N/Nc1nc2ccccc2s1,2.4%,-14.3%[57.5 µM],-11.8,-7.5%[46.1 µM],-1.4%,-11.6
NS(=O)(=O)c1ccc(CNC(=O)CCS(=O)(=O)Cc2ccccc2)cc1,-3.1%,-11.3%,-79.2*,/,-4.4%,-11.1
CC1(C(=O)Nc2nc3ccccc3s2)CC1(Br)Br (centres undefined),20µM*,15.8%,93.2,/,-0.7%,-0.9
COc1ccc(N2CCN(C(=O)c3cc(S(=O)(=O)N4CCC(C)CC4)cn3C)CC2)cc1,-2.6%,-12.6%,/,/,/,/
CN(CCC#N)C(=O)CSc1nc2scc(-c3ccccc3)c2c(=O)[nH]1,1.9%,-14.7%,-7.6,-3.0%,2.8%[46.1 µM],/
COc1ccc(OC)c2c1C(=O)C(Cl)=C(Cl)C2=O,-2.6%,-95.8%,-103.4*,6.31µM*,11.7%,/
Cc1cc(C(=O)OCC(N)=O)c(C)n1-c1ccccc1,-2.7%,-57.6%,-1.9,6.3%,-3.3%,?
Cc1ccc(C(C(=O)NCC2CCCO2)N(C(=O)c2snc(C(N)=O)c2N)c2ccc(C)c(C)c2)o1 (centres undefined),2.0%,-7.6%,-14.3,/,1.7%,-76.3*
CC(=O)c1ccc(NC(=O)C(C)N2CCN(C/C=C/c3ccccc3)CC2)cc1 (centres undefined),-0.7%,-20.5%,2.9,-13.6%,1.1%,-24.2
COc1ccc(Cl)cc1NC(=O)C(C)N1CCN(C/C=C/c2ccccc2)CC1 (centres undefined),1.1%,-18.9%,2.0,10µM*,-3.5%,-13.2
COc1ccc(-c2nc3c(C#N)c[nH]n3c2NC2CCCC2)cc1,-0.1%,i,/,/,/,-14.2
COc1cccc(C(=O)NCC(c2ccc(N(C)C)cc2)N2CCCC2)c1OC (centres undefined),-1.2%,20.7%,/,/,/,-10.9
COc1ccc(-n2c(C)cc(C(=O)COC(=O)c3ccc(O)cc3O)c2C)cc1,-0.6%,-54.7%,-73.5*,/,-8.3%,-32.8
COc1ccc(CCn2c(O)cc3nn(-c4nc5ccccc5s4)c(=O)c-3c2C)cc1,-0.4%,-14.6%,-12.2,-6.2%,1.0%,-70.3*
CN(Cc1ccco1)S(=O)(=O)c1csc(C(N)=O)c1,-2.0%,i,-138.9*,/,1.8%,-4.4
